Compound activity from PubChem.
The list is not random: actives were taken first. Their share in the collection is about 2.5%.
MARV entry inh – Marburg virus entry inhibition | Marburg virus pseudotyped entry inhibition, cell reporter | Potency, µM (titrated, usually from 37.8 µM), for the others: at the top dose activity change, negative = inhibition, most hits filed as inhibitors | 300,000 tested, 1.8% active | AID 540276; calls by dose curve; tested in HEK293 cells; further: potency means the concentration at half of the fitted maximal effect; on the % scale 0 is the no-effect control and ±100 the full control effect
Vaccinia mCherry – vaccinia inhibition (mCherry reporter). Vaccinia virus mCherry reporter infection, fluorescence. Potency, µM (titrated, usually from 36.5 µM), for inactives: at the highest dose activity change, negative = inhibition, hits mostly inhibitors. 310,000 tested, 0.63% active; calls by dose curve; tested in A549 cells; further: potency means the concentration at half of the fitted maximal effect; on the % scale 0 is the no-effect control and ±100 the full control effect; nearly all actives have a fitted effect of over 35% in size
VACV Venus inh – inhibitors of vaccinia virus (Venus reporter); Vaccinia virus Venus reporter expression, fluorescence; 330,000 tested, 0.46% active; Potency, µM (doses to about 36.5 µM), for the others: at the top dose activity change, negative = inhibition, hits mostly inhibitors; calls by dose curve; tested in A549 cells; further: potency means the concentration at half of the fitted maximal effect; on the % scale 0 is the no-effect control and ±100 the full control effect; nearly all actives have a fitted effect of over 30% in size
Lassa entry inh – blocks Lassa virus binding to or entry into cells; Lassa virus pseudotype entry inhibition, cell reporter; Potency, µM (series often up to 37.9 µM), for inactives: top-dose activity change, negative = inhibition, hits mostly inhibitors; 300,000 tested, 1.2% active; AID 540256; calls by dose curve; tested in HEK293 cells; further: potency means the concentration at half of the fitted maximal effect; on the % scale 0 is the no-effect control and ±100 the full control effect; nearly all actives have a fitted effect of over 50% in size
HeLa G2M arrest – HeLa G2/M cell cycle arrest induction; 25 tested, 60% active; Potency, µM, hits mostly inhibitors; HeLa cell cycle G2/M arrest, Hoechst DNA content imaging; shares compounds with MARV entry inh; AID 2441
WI-38 cytotox – toxic to WI-38 fibroblasts in PNC inhibitor counter-screen. WI-38 normal lung fibroblasts, ATPLite luminescence ATP viability, 24 h. 120 tested, under 10 active. Potency, µM (titrated, usually from 46.1 µM), for inactives: top-dose activity change, negative = cytotoxicity, hits mostly inhibitors. shares compounds with MARV entry inh
PNC assembly inh – confirmation of perinucleolar compartment assembly inhibitors | PC3M PTB-GFP, PNC prevalence imaging, 16 h | 120 tested, 50% active | shares compounds with MARV entry inh | Potency, µM (top dose mostly 46.1 µM), for inactives: top-dose activity, negative = PNC inhibition, usual class: inhibitors
PC3M caspase – counter-screen for PNC inhibitors: PC3M caspase 3/7 activation; activity change, positive = activation, % at 46.1 µM; PC3M-GFP caspase 3/7 activation, luminescence, 24 h; 120 tested, under 10 active; shares compounds with MARV entry inh
Numbers without * were called inactive; [ ] = dose if it differs, or a comment. Unless noted, the call rests on the fitted dose curve; in most records, active means well fitted curve in the direction sought with a large enough effect; inconclusive means small, poorly fitted or top-dose-only effect, or another doubt; inactive means no such curve, though single readings can be large; an effect the other way counts as inactive or inconclusive.

How did C=C1C[C@@]23CC[C@H]4[C@@](C)(CCC[C@@]4(C)C(=O)O)[C@@H]2CC[C@]1(O)C3 do in these assays?
MARV entry inh: 10.9%; Lassa entry inh: 11.0%

How did COc1ccc(-c2nc(NC(=O)c3n[nH]c(=O)c4ccccc34)sc2C)cc1 do in these assays?
MARV entry inh: 0.794µM*; Vaccinia mCherry: -2.8%; VACV Venus inh: 0.4%; Lassa entry inh: 1.03µM*; WI-38 cytotox: 10.9%; PNC assembly inh: 3.98µM*; PC3M caspase: -5.1

What do the screens show for `O=C1C(=Cc2cccs2)C(=O)c2ccccc21`?
MARV entry inh: -5.3%; Vaccinia mCherry: inactive; VACV Venus inh: -9.7%; Lassa entry inh: 4.6%; WI-38 cytotox: 7.0%; PNC assembly inh: 2.5%; PC3M caspase: 1.9

Results for CC1CN(CC(=O)NCCc2ccncc2)Cc2ccccc2O1 (stereo not given) ?
Vaccinia mCherry: -9.6%; VACV Venus inh: 1.8%

Results for CCOC(=O)C1=C(C)NC(C)=C(C(=O)OCCNC(=O)c2cccnc2)C1c1cccc([N+](=O)[O-])c1 (stereo not given) ?
MARV entry inh: inconclusive; Vaccinia mCherry: -15.4%; VACV Venus inh: -20.4%; Lassa entry inh: -24.5%

What do the screens show for `Cc1cc(SC(C)C(=O)Nc2ncc(Cl)cc2Cl)nc2ccccc12` (stereo not given)?
MARV entry inh: inconclusive; Vaccinia mCherry: -10.3%; VACV Venus inh: -4.3%; Lassa entry inh: 5.8µM*; WI-38 cytotox: -14.1%; PNC assembly inh: 11.2µM*; PC3M caspase: -0.8

How did COCCn1c(SC(C)C(=O)Nc2ncc(Cl)cc2Cl)nc2ccccc21 (stereo not given) do in these assays?
MARV entry inh: 2µM*; Vaccinia mCherry: inconclusive; VACV Venus inh: 11.9%; Lassa entry inh: 1.41µM*; WI-38 cytotox: -3.3%; PNC assembly inh: 12.6µM*; PC3M caspase: -7.3

How did CCCCCCCCCCCCCCCCCC(=O)NCC(COP(=O)([O-])OCC[N+](C)(C)C)OCC (stereo not given) do in these assays?
MARV entry inh: 20µM*; Lassa entry inh: inconclusive; HeLa G2M arrest: inconclusive

Results for CN1c2ccccc2C(C)(C)C12CC(c1ccc(Cl)c(S(=O)(=O)N3CCCC3)c1)=NO2 (stereo not given) ?
MARV entry inh: 22.3%; Lassa entry inh: -9.0%; WI-38 cytotox: 8.8%; PNC assembly inh: 3.98µM*; PC3M caspase: -7.4

How did O=C(CCl)c1ccc2c(c1)CCCC2 do in these assays?
Vaccinia mCherry: -17.5%; VACV Venus inh: -23.2%

What do the screens show for `O=C1NC(=O)c2cc(Br)cc3cccc1c23`?
MARV entry inh: -1.2%[46.1 µM]; Vaccinia mCherry: 2.8%; VACV Venus inh: -5.5%; Lassa entry inh: 16.6%

What do the screens show for `CC(=O)N(C)C1=C(N2CCOCC2)C(=O)c2ccccc2C1=O`?
MARV entry inh: 1.46µM*; Lassa entry inh: 0.58µM*; WI-38 cytotox: inconclusive; PNC assembly inh: inconclusive; PC3M caspase: inconclusive

What do the screens show for `CCCCN(C)Cc1c(C(=O)N2CCc3ccccc3C2)nc2ccc(Cl)cn12`?
MARV entry inh: inconclusive; Vaccinia mCherry: -7.9%; VACV Venus inh: -3.5%; Lassa entry inh: -7.2%[46.1 µM]

Results for Nc1ccc2c(c1)C(=O)C(=O)c1ccccc1-2 ?
MARV entry inh: 5.62µM*; VACV Venus inh: 3.55µM*; Lassa entry inh: inconclusive; WI-38 cytotox: 28.2µM*; PNC assembly inh: 20µM*; PC3M caspase: -15.5

What do the screens show for `CN(C)C(=O)COC(=O)c1ccccc1Nc1ccc(SC(F)F)cc1`?
MARV entry inh: -4.4%; WI-38 cytotox: -11.6%; PNC assembly inh: 15.8µM*; PC3M caspase: -20.1

What do the screens show for `COC(=O)/C=C/c1ccc2c(c1)S(=O)(=O)N(C1CCCC1)[C@H]2CC(=O)OC`?
Vaccinia mCherry: inactive; VACV Venus inh: -11.9%

What do the screens show for `CC(=O)c1ccc(-n2c(SCC(=O)c3c[nH]c4ccccc34)nc3ccccc3c2=O)cc1`?
MARV entry inh: 3.4%; Vaccinia mCherry: -7.0%; VACV Venus inh: -23.7%; WI-38 cytotox: -16.8%; PNC assembly inh: 28.0%; PC3M caspase: -6.9
